Where “and” joins values, the source holds several entries; their conditions need not be identical. Equal values may be shown once. Results filed as inconclusive are left out. Where a structure was tested more than once in an assay, its records may differ in their call. Calls of active or inactive are those of the source. Unless noted, calls come from the whole dose curve; as a rule, active = well fitted curve in the direction sought with a large enough effect in the repeat runs; inconclusive = weak or mixed curves; inactive = no such curve, though single readings can be large; an effect the other way counts as inactive or inconclusive.
Assays:
[1] = qHTS assay for small molecules that induce genotoxicity in human embryonic kidney cells expressing luciferase-tagged ATAD5 (AID 651632); note: nearly all actives have a fitted effect of over 15% in size
Summary of the method: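 Luminescent reporter readout, HEK293T ATAD5-luc line: 16 hr drug exposure (37C, 5% CO2) followed by Amplite, 30 min RT.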

[2] = qHTS assay for small molecules that induce genotoxicity in human embryonic kidney cells expressing luciferase-tagged ATAD5 - cell viability (AID 651634; calls by dose curve; note: nearly all actives have a fitted effect of over 25% in size; note: potency is the fitted concentration of half-maximal effect)
Summary of the method: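 Viability read: CellTiter-Fluor fluorescence, 30 min at 37C. Cells: HEK293T, luciferase-tagged ATAD5. Exposure: 15.5 hr, 37C, 5% CO2, compound or DMSO vehicle.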

[3] = qHTS assay for small molecule disruptors of the mitochondrial membrane potential - cell viability (AID 720634; calls by dose curve;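 note: human HepG2 liver cancer cells; series mostly up to about 83 µM; nearly all actives have a fitted effect of over 20% in size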)
Summary of the method: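 HepG2, 1 hr compound, 37 C. ATP luminescence via CellTiter-Glo, 30 min RT, same well as m-MPI.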

[4] = qHTS assay to test for compound auto fluorescence at 590 nm (red) in HepG2 cells (AID 720674)
Summary of the method: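 1 hr compound incubation on HepG2 cells, 37 C, 5% CO2; plate read ex 540 nm / em 590 nm; intensities reported as Rose Bengal sodium equivalents.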

[5] = qHTS assay to test for compound auto fluorescence at 535 nm (green) in HepG2 cells (AID 720675)
[6] = qHTS assay to test for compound auto fluorescence at 460 nm (blue) in HEK293 cells (AID 720678)
Summary of the method: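 Blue read-out at excitation 405 nm and emission 460 nm follows overnight compound exposure of HEK293 cells at 37C in 5% CO2. Activity is given as auto fluorescence equivalency to triamterene.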

[7] = qHTS assay to test for compound auto fluorescence at 590 nm (red) in HEK293 cells (AID 720679)
Summary of the method: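 Red channel, Ex/Em 540/590nm; signal expressed as equivalency to Rose Bengal sodium. HEK293, 2,000 cells/well, 10% dialyzed FBS; 23 nL compound pinned after 4-5 hr attachment; overnight 37C/5% CO2 before reading.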

[8] = qHTS assay to test for compound auto fluorescence at 535 nm (green) in HEK293 cells (AID 720680)
[9] = qHTS assay to test for compound auto fluorescence at 535 nm (green) in HEK293 cell free culture (AID 720682)
Summary of the method: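 Each library compound, or DMSO control, is added by pintool to medium alone, comprising DMEM and 10% FBS. Emission at 535 nm following 485 nm excitation is quantified against fluorescein.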

[10] = qHTS assay to test for compound auto fluorescence at 590 nm (red) in HepG2 cell free culture (AID 720684)
Summary of the method: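 Plate contents were MEM with 10% FBS plus test compound or DMSO, no cells. Fluorescence was recorded with 540 nm excitation and 590 nm emission.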

[11] = qHTS assay to test for compound auto fluorescence at 460 nm (blue) in HepG2 cell free culture (AID 720685)
Summary of the method: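 Compound (23 nL) or DMSO pinned into cell-free MEM with 10% FBS; blue fluorescence read at 405/460 nm excitation/emission, expressed as auto-fluorescence equivalency to triamterene.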

[12] = qHTS assay to test for compound auto fluorescence at 535 nm (green) in HepG2 cell free culture (AID 720686)
[13] = qHTS assay to test for compound auto fluorescence at 460 nm (blue) in HepG2 cells (AID 720687)
Summary of the method: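 Blue-channel autofluorescence (Ex/Em 405/460 nm, triamterene-equivalent) was measured after 1 hr compound exposure at 37 C, 5% CO2. Cells were HepG2, plated overnight at 37 C in MEM plus 10% FBS.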

[14] = qHTS assay to identify small molecule antagonists of the glucocorticoid receptor (GR) signaling pathway - cell viability counter screen (AID 720693); note: nearly all actives have a fitted effect of over 55% in size; note: potency is the fitted concentration of half-maximal effect
[15] = biological target: Aromatase (Homo sapiens) (UniProt P11511); assay: qHTS assay to identify aromatase inhibitors (AID 743083); note: nearly all actives have a fitted effect of over 55% in size; note: potency is the fitted concentration of half-maximal effect
Sequence of Aromatase (Homo sapiens) (P11511 whole entry, looked up): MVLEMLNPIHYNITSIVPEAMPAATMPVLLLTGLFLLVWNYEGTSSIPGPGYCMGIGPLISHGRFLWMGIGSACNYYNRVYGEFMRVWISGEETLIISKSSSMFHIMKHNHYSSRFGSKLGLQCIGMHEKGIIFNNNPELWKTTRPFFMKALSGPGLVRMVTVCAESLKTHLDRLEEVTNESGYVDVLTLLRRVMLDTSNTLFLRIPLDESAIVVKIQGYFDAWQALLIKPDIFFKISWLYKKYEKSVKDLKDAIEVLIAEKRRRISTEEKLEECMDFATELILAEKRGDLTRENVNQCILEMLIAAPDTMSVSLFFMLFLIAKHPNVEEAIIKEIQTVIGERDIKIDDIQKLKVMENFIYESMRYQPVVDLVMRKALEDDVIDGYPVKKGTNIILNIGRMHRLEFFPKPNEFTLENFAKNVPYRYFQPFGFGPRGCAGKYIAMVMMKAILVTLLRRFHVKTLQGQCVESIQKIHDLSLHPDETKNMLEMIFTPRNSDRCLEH

[16] = qHTS assay to identify aromatase inhibitors - cell viability counter screen (AID 743084);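 note: cells stimulated with testosterone during compound exposure; nearly all actives have a fitted effect of over 55% in size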; note: potency is the fitted concentration of half-maximal effect
[17] = biological target: Aryl hydrocarbon receptor (Homo sapiens) (UniProt P35869); assay: qHTS assay to identify small molecule that activate the aryl hydrocarbon receptor (AhR) signaling pathway (AID 743085); note: nearly all actives have a fitted effect of over 15% in size; note: potency is the fitted concentration of half-maximal effect
Sequence of Aryl hydrocarbon receptor (Homo sapiens) (P35869 whole entry, looked up): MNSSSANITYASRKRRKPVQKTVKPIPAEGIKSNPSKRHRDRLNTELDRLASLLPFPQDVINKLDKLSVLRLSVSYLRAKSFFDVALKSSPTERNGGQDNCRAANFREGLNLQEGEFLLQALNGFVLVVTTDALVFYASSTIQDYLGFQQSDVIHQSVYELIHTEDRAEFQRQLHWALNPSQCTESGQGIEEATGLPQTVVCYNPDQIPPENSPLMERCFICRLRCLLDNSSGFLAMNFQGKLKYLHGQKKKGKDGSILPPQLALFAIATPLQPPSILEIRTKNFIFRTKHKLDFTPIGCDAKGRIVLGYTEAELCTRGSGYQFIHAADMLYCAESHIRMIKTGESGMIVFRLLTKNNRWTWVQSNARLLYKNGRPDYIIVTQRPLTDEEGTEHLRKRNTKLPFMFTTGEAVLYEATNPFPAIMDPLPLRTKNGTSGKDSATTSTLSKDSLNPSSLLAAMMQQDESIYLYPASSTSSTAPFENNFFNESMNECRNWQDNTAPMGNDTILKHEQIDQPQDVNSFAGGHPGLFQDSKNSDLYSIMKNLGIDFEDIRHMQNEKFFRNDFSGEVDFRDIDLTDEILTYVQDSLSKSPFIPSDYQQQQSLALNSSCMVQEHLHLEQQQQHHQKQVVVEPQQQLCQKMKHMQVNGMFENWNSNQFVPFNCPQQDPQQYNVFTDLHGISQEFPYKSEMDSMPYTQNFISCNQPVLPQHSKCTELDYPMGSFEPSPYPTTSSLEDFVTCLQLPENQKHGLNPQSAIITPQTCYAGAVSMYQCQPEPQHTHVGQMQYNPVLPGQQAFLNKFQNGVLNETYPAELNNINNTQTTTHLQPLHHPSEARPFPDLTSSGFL
Summary of the method: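 Stably transfected human liver carcinoma cells (HG2L7.5c1; 20 DRE-firefly luciferase) were incubated 5 h, dosed, and kept 24 h at 37C. Agonism was scored from increased luciferase luminescence.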

[18] = biological target: Acetylcholinesterase (Homo sapiens) (UniProt P22303); assay: Acetylcholinesterase (AChE) small molecule antagonists: colormetric cell-based qHTS assay (AID 1347395; calls by dose curve; note: nearly all actives have a fitted effect of over 30% in size; note: potency is the fitted concentration of half-maximal effect)
Sequence of Acetylcholinesterase (Homo sapiens) (P22303 whole entry, looked up): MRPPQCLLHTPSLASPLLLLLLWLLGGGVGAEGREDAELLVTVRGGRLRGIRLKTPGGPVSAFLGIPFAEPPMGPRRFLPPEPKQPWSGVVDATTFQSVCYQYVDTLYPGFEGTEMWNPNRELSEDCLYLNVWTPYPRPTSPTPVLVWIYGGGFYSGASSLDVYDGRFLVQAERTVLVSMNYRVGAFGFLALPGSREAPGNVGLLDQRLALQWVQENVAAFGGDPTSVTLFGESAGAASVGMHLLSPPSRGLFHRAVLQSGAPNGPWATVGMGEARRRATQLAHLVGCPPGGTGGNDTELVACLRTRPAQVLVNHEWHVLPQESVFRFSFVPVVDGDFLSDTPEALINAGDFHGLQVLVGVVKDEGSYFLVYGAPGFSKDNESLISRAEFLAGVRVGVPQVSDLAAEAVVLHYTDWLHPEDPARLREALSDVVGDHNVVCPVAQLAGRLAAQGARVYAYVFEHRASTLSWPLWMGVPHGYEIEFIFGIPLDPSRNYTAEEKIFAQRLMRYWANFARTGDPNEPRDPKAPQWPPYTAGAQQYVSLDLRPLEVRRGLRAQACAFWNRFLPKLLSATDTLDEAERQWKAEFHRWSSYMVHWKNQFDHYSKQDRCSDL
Summary of the method: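 After overnight attachment at 37 C, SH-SY5Y cells get 30 min compound exposure; detection cocktail (acetylthiocholine, DTNB) then incubates 90 min at 37 C, and absorbance reflects AChE-generated thiocholine.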

[19] = biological target: Acetylcholinesterase (Homo sapiens) (UniProt P22303); assay: Acetylcholinesterase (AChE) small molecule antagonists: enzyme-based qHTS assay (AID 1347397; calls by dose curve; note: nearly all actives have a fitted effect of over 55% in size); conditions: Potency: AChE enzyme activity inhibition; outcome: AChE enzyme activity inhibition
Summary of the method: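 Absorbance-based detection of thiocholine with DTNB served as the read-out. Recombinant human AChE was exposed to compound for 30 min at RT before a 10 min RT incubation with acetylthiocholine.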

[20] = biological target: Acetylcholinesterase (Homo sapiens) (UniProt P22303); assay: Acetylcholinesterase (AChE) small molecule antagonists: fluorescence cell-based qHTS assay (AID 1347398; calls by dose curve; note: nearly all actives have a fitted effect of over 50% in size); conditions: Potency: AChE activity; outcome: AChE activity
Summary of the method: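 Fluorimetric cell-based assay: intact SH-SY5Y cells, 30 min compound preincubation at 37 C, acetylthiocholine substrate with thiol probe Thiolite Green, 40 min RT development, fluorescence 490/520 nm.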

Measured: Potency

C=CCC1([C@@H](C)CCC)C(=O)NC(=O)NC1=O
not listed: [18] | [19] | [20]
inactive: all other assays above

C[C@H]1[C@H]2Cc3ccc(O)cc3[C@]1(C)CCN2CCc1ccccc1
not listed: [17] | [18] | [19] | [20]
inactive: all other assays above

CC(C)[C@H]1C(=O)N2CCC[C@H]2[C@]2(O)O[C@](NC(=O)[C@@H]3C[C@@H]4c5cccc6[nH]cc(c56)C[C@H]4N(C)C3)(C(C)C)C(=O)N12
not listed: [18] | [19] | [20]
inactive: all other assays above

CNC(C)CC1CCCCC1 (configuration not stated)
not listed: [13] | [17] | [18] | [19] | [20]
inactive: all other assays above

C[C@@H](N)C(=O)c1ccccc1
not listed: [17] | [18] | [19] | [20]
inactive: all other assays above

S=C(S)N1CCNCC1
not listed: [18] | [19] | [20]
inactive: all other assays above

CC(=O)OC(C)=O
inactive: [18] | [19] | [20]

COc1cc([C@@H]2c3cc4c(cc3[C@H](O)[C@H]3COC(=O)[C@H]23)OCO4)cc(OC)c1OC
inactive: [15] | [18] | [19] | [20]

COc1cc2c(cc1OC)[C@@H]1CC(=O)[C@@H](CC(C)C)CN1CC2
inactive: [15] | [17] | [18] | [19] | [20]

CCNCC(O)c1cccc(O)c1 (configuration not stated)
not listed: [18] | [19] | [20]
inactive: all other assays above

C[C@@H]1[C@@H]2Cc3ccc(O)cc3[C@@]1(C)CCN2CCc1ccccc1
not listed: [4] | [9] | [17] | [18] | [19] | [20]
inactive: all other assays above

CN1[C@@H]2CC[C@H]1CC(OC1c3ccccc3CCc3ccccc31)C2 (some centres not stated)
not listed: [9] | [18] | [19] | [20]
inactive: all other assays above

O=C(OCCN1CCCCC1)C(O)(c1ccccc1)c1ccccc1
not listed: [18] | [19] | [20]
inactive: all other assays above

Brc1ccc(Oc2ccc(Br)cc2)cc1
inactive: [18] | [19] | [20]

Clc1cc(Cl)c(-c2c(Cl)c(Cl)cc(Cl)c2Cl)cc1Cl
inactive: [18] | [19] | [20]

CC1(C)C(C=C(Cl)Cl)C1C(=O)OCc1cccc(Oc2ccccc2)c1 (configuration not stated)
inactive: [15] | [17] | [18] | [19] | [20]

COc1ccc(OC)c(C[C@H](C)N)c1
not listed: [13] | [18] | [19] | [20]
inactive: all other assays above

O.O.O.O=C([O-])C(O)C(O)C(=O)[O-].O=C([O-])C(O)C(O)C(=O)[O-].[K+].[K+].[Sb].[Sb] (configuration not stated)
not listed: [2] | [15] | [18] | [19] | [20]
inactive: all other assays above

Clc1ccc(Cl)c(Cl)c1Cl
inactive: [15] | [17] | [18] | [19] | [20]

Cc1ccccc1N=O
inactive: [18] | [19] | [20]

Cc1ccccc1-n1c(C)nc2ccccc2c1=O
inactive and 24.1 µM (active): [16]
not listed: [17] | [18] | [19] | [20]
inactive: all other assays above

C[C@H]1CC[C@]2(NC1)O[C@H]1C[C@H]3[C@@H]4CC[C@H]5C[C@@H](O)CC[C@]5(C)[C@H]4CC[C@]3(C)[C@H]1[C@@H]2C
not listed: [3] | [18] | [19] | [20]
inactive: all other assays above

CC(C)(C)OCC1CO1 (configuration not stated)
inactive: [15] | [18] | [19] | [20]

CC1(C)S[C@@H]2[C@H](N)C(=O)N2[C@H]1C(=O)O
not listed: [18] | [19] | [20]
inactive: all other assays above

CN1[C@@H]2CC[C@H]1CC(OC(=O)C(CO)c1ccccc1)C2 (some centres not stated)
inactive: [15]

CCN(CC)/[N+]([O-])=N/O
not listed: [1] | [2] | [4] | [6] | [18] | [19] | [20]
inactive: all other assays above

COc1cc(C[C@H](C)N)c(OC)cc1C
not listed: [17] | [18] | [19] | [20]
inactive: all other assays above

Clc1cc(Cl)c(Cl)cc1Cl
inactive: [15] | [17] | [18] | [19] | [20]

C=CCOc1c(Br)cc(C(C)(C)c2cc(Br)c(OCC=C)c(Br)c2)cc1Br
inactive: [17] | [18] | [19] | [20]

C[N+](C)(C)CCCCCCCCCC[N+](C)(C)C
inactive: [15] | [17]
active: [18] 15.5 µM

O=C1CCO1
not listed: [18] | [19] | [20]
inactive: all other assays above

Cc1ccc(C)cc1
inactive: [15] | [18] | [19] | [20]

c1ccc(-c2ccccc2-c2ccccc2)cc1
inactive: [18] | [19] | [20]

CC(=O)[C@H]1CC[C@H]2[C@@H]3CC[C@@H]4C[C@H](O)CC[C@]4(C)[C@H]3CC[C@]12C
not listed: [18] | [19] | [20]
inactive: all other assays above

COc1ccc(C)cc1N
inactive: [15] | [18] | [19] | [20]

COc1ccc2c3c1O[C@H]1[C@@H](O)C=C[C@H]4[C@@H](C2)NCC[C@@]341
not listed: [18] | [19] | [20]
inactive: all other assays above

Cc1c(N)cccc1N
active: [17] 27.9 µM
inactive: [15] | [18] | [19] | [20]

Fc1c(F)c(F)c(Br)c(F)c1F
inactive: [15] | [17] | [18] | [19] | [20]

Nc1ccccc1[N+](=O)[O-]
inactive: [15] | [17] | [18] | [19] | [20]

CNC(=O)Oc1ccc2c(c1)[C@]1(C)CCN(C)[C@@H]1N2C
inactive: [15] | [17]

CCCCCc1cc(O)c2c(c1)OC(C)(C)c1ccc(C)cc1-2
active: [2] 23.7 µM | [14] 13.4 µM | [15] 13.3 µM | [17] 3.35 µM
not listed: [3] | [6] | [16] | [18] | [19] | [20]
inactive: all other assays above

O=C(Cl)c1cccc(C(=O)Cl)c1
inactive: [15] | [17] | [18] | [19] | [20]

COc1ccc(CCN2CCC(Nc3nc4ccccc4n3Cc3ccc(F)cc3)CC2)cc1
active: [15] 21.1 µM

Oc1cc(Cl)cc(Cl)c1Cl
active: [17] 24.9 µM
inactive: [18] | [19] | [20]

Source: PubChem BioAssay (Tox21)
